An excerpt weighted towards active compounds, which were near 12% of everything screened.
RORgamma inh – ROR gamma (mouse) transcription inhibition | P51450 | actives 5.4% (n = 310,000) | AID 2551 | Drosophila S2 Gal4-RORgamma UAS-luciferase reporter, 20 h | Potency, µM (top dose mostly 53.6 µM), for inactives: top-dose activity change, negative = inhibition, actives largely listed as inhibitors; also: nearly all actives have a fitted effect of over 60% in size
Target sequence (P51450 whole entry, looked up, the tested form may be a part): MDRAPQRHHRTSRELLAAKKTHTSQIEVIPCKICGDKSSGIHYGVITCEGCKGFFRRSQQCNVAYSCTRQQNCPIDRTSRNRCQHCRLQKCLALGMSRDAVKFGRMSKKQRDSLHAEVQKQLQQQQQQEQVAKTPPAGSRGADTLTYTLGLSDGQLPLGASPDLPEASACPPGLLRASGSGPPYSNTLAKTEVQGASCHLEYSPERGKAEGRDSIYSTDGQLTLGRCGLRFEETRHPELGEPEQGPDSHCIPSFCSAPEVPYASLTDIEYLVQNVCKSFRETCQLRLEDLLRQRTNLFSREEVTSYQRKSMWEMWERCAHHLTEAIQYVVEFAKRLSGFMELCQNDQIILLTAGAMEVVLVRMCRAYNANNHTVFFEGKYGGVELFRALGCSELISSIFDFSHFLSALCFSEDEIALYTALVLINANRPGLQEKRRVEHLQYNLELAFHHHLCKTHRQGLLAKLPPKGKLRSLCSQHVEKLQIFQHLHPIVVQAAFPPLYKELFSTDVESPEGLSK
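A Gal4/UAS one-hybrid system in insect cells: metallothionein-promoter Gal4–ROR gamma fusion plus Photinus luciferase reporter. Copper sulfate 700 uM final, 20 hr ambient incubation, luminescent detection after 10 min with reagent.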
PLK1 PBD block – inhibitors of human PLK1 polo-box domain binding; Plk1 PBD binding of FITC phosphopeptide, fluorescence polarization; Potency, µM, for the others: max response, negative = inhibition, usual class: inhibitors; P53350; actives 2.8% (n = 360,000); AID 720504; also: series mostly up to about 57 µM; nearly all actives have a fitted effect of over 65% in size
VP16 counter – counter-screen for ROR gamma inhibitors: Gal4-VP16 reporter. Drosophila S2 Gal4-VP16 UAS-luciferase, luminescence, 20 h. Potency, µM (doses to about 53.6 µM), inactives show top-dose activity, negative = inhibition, usual class: inhibitors. actives 3.5% (n = 310,000);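 also: Gal4-VP16 expression switched on by copper sulfate through the metallothionein promoter; nearly all actives have a fitted effect of over 50% in size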
ALDH1A1 inh – blocks purified human ALDH1A1 activity; Potency, µM (doses to about 75.3 µM), without a hit: at the top dose activity, negative = inhibition, usual class: inhibitors; AID 1030; actives 7.3% (n = 220,000); Purified ALDH1A1, NADH fluorescence, propionaldehyde substrate; P00352; active = well fitted inhibition curve with a large enough effect, not every such curve was filed as active; inconclusive = small, poorly fitted or top-dose-only effect, or another doubt; inactive = no such curve, though single readings can be large or run the other way;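 also: plate controls were no enzyme wells and a reference inhibitor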
Sfp PPTase inh – Sfp phosphopantetheinyl transferase inhibition. Biochemical Sfp PPTase activity, qHTS. AID 1490. actives 3.5% (n = 310,000). Q9F4F7. Potency, µM, for inactives: largest response in the series, negative = inhibition, actives largely listed as inhibitors;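 also: the enzyme is Sfp with the accession as filed and its product quenches rhodamine fluorescence; 0% = enzyme reaction without inhibitor and -100% = no enzyme wells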
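Fluorescence-quenching assay: 15 nM Sfp-PPTase preincubated 15 min at room temperature with compound, then 5 uM rhodamine-CoA and 12.5 uM BHQ-2-labelled YbbR peptide added. Fluorescence (ex 525/em 598 nm) read at start and after 30 min; difference gives rate.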
Numbers without * were called inactive; ? = inconclusive; . = no result shown; [ ] = dose if it differs, or a comment. Unless noted, calls follow the shape of the dose curve; as a rule, active = well fitted curve in the direction sought with a large enough effect; inconclusive = small, poorly fitted or top-dose-only effect, or another doubt; inactive = no such curve, though single readings can be large; an effect the other way counts as inactive or inconclusive. Unless noted, % is scaled to controls: 0 for no effect and ±100 for the full control effect; potency is read from the fitted curve at half-maximal effect.

SMILES	RORgamma inh	PLK1 PBD block	VP16 counter	ALDH1A1 inh	Sfp PPTase inh
Cc1ccc(C2(SCC(N)C(=O)O)c3ccccc3-c3ccccc32)cc1 (stereo not given)	.	-8.1%	.	.	.
COc1ccccc1NC(=S)NCCc1ccccc1	6.31µM*	?	?	-12.4%	-4.8%
c1ccc2cc(C3OCC4(CCCC4)CO3)ccc2c1	.	-15.8%	.	.	.
COc1ccc(NC(=O)c2cc(-c3ccccc3Cl)no2)cc1	?	-6.8%	-10.8%	4.0%	9.6%
N=C1/C(=C/c2coc3ccccc3c2=O)C(=O)N=C2SC(c3ccco3)=NN12	10.8%	?	2.6%	.	39.8µM*
CN(C)S(=O)(=O)c1ccc(Cl)c(NC(=O)COC(=O)c2ccc3c(c2)NC(=O)CS3)c1	1.7%	?	-9.1%	3.55µM*	25.1µM*
CC(C)(C)NC(=S)NCCc1ccccc1	6.31µM*	-19.1%	7.08µM*	6.7%	-13.4%
Cc1ccc(OC(=O)COc2ccccc2)c(-n2nc3ccccc3n2)c1	?	-4.9%	3.2%	?	?
Cc1ccc(C(=O)CSc2nc(C(C)C)nc3ccccc23)cc1	?	-3.3%	6.0%	28.2µM*	39.8µM*
CCOC(=O)N1CCc2c(sc(N)c2C#N)C1	1.9%	0.0%	-8.6%	.	56.2µM*
COc1cc(/C=C2/SC(=S)N(CCC(=O)N3CCN(C)CC3)C2=O)cc(OC)c1OC	.	0.7%	.	.	.
CCCNC(=O)C1(C)CCN(C(=O)c2cccnc2Oc2ccccc2)C1 (stereo not given)	.	-18.0%	.	.	.
Cc1nc2cc(NCc3ccccc3O)ccc2n1Cc1ccccc1	?	3.36µM*	?	?	-10.6%
CCOC(=O)c1c(C)oc2c1c1c(c3ccccc32)OCN(CCCC(=O)O)C1	-3.9%	10.6µM*	-7.3%	7.94µM*	-5.9%
Cc1ccc(-c2cnc(NC(=O)CCC(=O)N3CCCCC3)n2C)cc1	3.55µM*	-0.6%	7.94µM*	-0.1%	-11.1%
COC(=O)c1ccc(Cn2cc(/C=C\[N+](=O)[O-])c3ccccc32)o1	6.7%[1.91 µM]	?	?	.	56.2µM*
CCOC(=O)c1c(C(C)(C)C)oc2ccc(O)cc12	-33.1%	-1.2%	15.8µM*	?	18.4%
O=C(N/N=C/c1cccnc1)c1cc(-c2ccccc2)nc2ccccc12	0.4%	-0.4%	-0.1%	.	-3.3%
Cc1ccc(OCC(=O)N/N=C/c2cn(Cc3ccccc3)c3ccccc23)cc1	5.01µM*	-2.2%	7.08µM*	?	?
Cc1cccn2c(Nc3ccccc3)c(-c3ccccn3)nc12	3.16µM*	-7.1%	5.01µM*	-0.4%	15.1%
CCOc1ccc(NC(=O)CN(C)C(=O)c2cccc(S(=O)(=O)N3CCN(C)CC3)c2)cc1OCC	.	-5.8%	.	.	.
CC(C)(C)OC(=O)NCc1ccc(CNC(=O)c2[nH]cnc2C(=O)Nc2ccccc2F)cc1	.	-12.4%	.	.	.
CC(C)N(C(=O)CN(C#N)c1nc(N(C)C)nc(N(C)C)n1)c1ccccc1	-28.7%	-9.6%	2.0%	8.91µM*	?
Cc1c(Cl)cccc1NC(=S)NCCN1CCOCC1	?	-4.0%	-10.1%	-0.2%	7.8%
COc1ccc(C(=O)N2CCC(C)(C(=O)NS(=O)(=O)C3CC3)C2)c(OC)c1 (stereo not given)	.	-4.8%	.	.	.
SMILES	RORgamma inh	PLK1 PBD block	VP16 counter	ALDH1A1 inh	Sfp PPTase inh
O=C(CN1C(=O)/C(=C\c2ccccc2Cl)Oc2ccccc21)NCc1cccnc1	-44.8%	-10.5%	-6.7%[10 µM]	3.98µM*	-2.6%
COc1ccc(C(=O)NC(=S)Nc2ccc(CN3CCOCC3)cc2)cc1Cl	12.6µM*	-7.0%	?	.	-12.1%
CCOC(=O)c1c(NC(=O)C2=C(C)NC(=S)NC2c2ccc(C)cc2)sc(C)c1C (stereo not given)	2.82µM*	?	3.55µM*	?	20µM*
CC(C)c1ccccc1NC(=S)NC(C)c1ccccc1 (stereo not given)	?	-12.5%	?	2.2%	20.1%
Cc1cccc(CN2CCN(C(=O)c3cccc4ccccc34)CC2)c1	0.0%	-2.3%	-7.8%	.	-23.5%
COc1ccc(S(=O)(=O)N2CCc3ccccc32)cc1C(=O)O	0.2%	-0.9%	-2.1%	.	21.6%
O=C(COc1ccccc1)NNc1nc2c(F)cc(F)cc2s1	12.6µM*	-5.1%	0.5%	13.2%	20.1%
O=C1c2ccccc2C(=O)N1Cc1ccco1	-19.2%	-4.6%	1.6%	-15.9%	11.2%
Cc1[nH]c(=S)c(C#N)c(-c2ccco2)c1C(=O)N(C)C	?	-21.4%	-6.3%	28.2µM*	10µM*
C/C(=N\NC(=O)c1ccc(N(C)C)cc1)c1ccc(C)c(C)c1	?	-7.7%	-81.1%	14.1µM*	14.4%
COc1ccccc1-c1cnn2c(NC3CCCC3)cc(C)nc12	10µM*	-3.1%	?	.	-5.3%
C/C(=N\S(=O)(=O)c1ccc(C)cc1)Nc1cc(C(C)C)c(O)cc1C	22.9%	-3.8%	4.3%	2.82µM*	9.5%
CC1CC(C)CN(C(CCc2ccccc2)C(=O)NC2CCCCC2)C1 (stereo not given)	.	-3.3%	.	.	.
Cc1cc(C(=O)OC(C)C(=O)NC2CCCCC2C)c2ccccc2n1 (stereo not given)	.	-6.5%	.	.	.
COc1ccc(NC(=S)NC(NC(=O)C(C)C)C(Cl)(Cl)Cl)c([N+](=O)[O-])c1 (stereo not given)	17.8µM*	26.7µM*	?	1.1%	-30.8%
Cc1cc(-c2ccccc2)nc(N/N=C/c2ccc(N(C)C)cc2)n1	.	-6.4%	.	.	.
Cc1ccc(NC(=O)C2=C(c3ccccc3)S(=O)(=O)CCS2(=O)=O)cc1	0.631µM*	5.97µM*	5.01µM*	-8.4%	15.8µM*
COC(=O)C1=CN(c2ccc(C)cc2)C(N)=C(C#N)C1c1ccccc1F (stereo not given)	.	-15.1%	.	.	.
CCn1c2ccccc2c2cc(/C=N/n3c(C)nnc3C)ccc21	-13.2%	-3.5%	?	?	50.1µM*
CCOC(=O)c1c(NC(=O)CSc2nnc(-c3ccccc3)o2)sc(C(C)=O)c1C	-33.0%	15.1%	3.2%	?	-3.2%
O=S(=O)(NCc1ccc(Cl)cc1)c1ccc(Cl)nc1	5.8%	-4.0%	-4.1%	5.7%	18.0%
Cc1c(C(=O)NCc2ccc(C#N)cc2)sc(=O)n1Cc1ccccn1	.	-4.7%	.	.	.
O=C(Nc1ccccc1)NC1CCN(Cc2nnnn2C2CCCCC2)CC1	24.0%	-8.5%	2.9%	14.1µM*	-9.4%
CN(C)/N=C/C=C1\CCC/C(=C/c2cccs2)C1=O	13.1%	3.8%	?	25.1µM*	20.2%
CCOC1=C2[C@H](c3ccccc3)N(S(=O)(=O)c3ccc(C)cc3)[C@H](C(C)C)[C@H]2n2c(=O)n(-c3ccccc3)c(=O)n2C1	.	-1.1%	.	.	.
Cc1c(Cl)cc(C(C)(C)C)c(O)c1Cc1c(C)c(Cl)cc(C(C)(C)C)c1O	.	.	.	2.6%[13.5 µM]	.
COCc1nnc(NC(=O)c2ccc(S(=O)(=O)N3CCCc4ccccc43)cc2)o1	0.631µM*	-12.0%	3.55µM*	-13.0%	23.7%
